Data: PubChem BioAssay AID2778 (National Center for Advancing Translational Sciences (NCATS), 2010)
Inconclusive results are not listed. A call without a number means that no potency is given here. Active and inactive are the calls of the source. Calls follow the shape of the dose curve; as a rule, active = well fitted inhibition curve with a large enough effect; inconclusive = small, poorly fitted or top-dose-only effect, or effect the other way; inactive = flat fitted curve, though single readings scatter.

Target: Menin (Homo sapiens) (UniProt O00255)
Sequence (O00255 whole entry, looked up): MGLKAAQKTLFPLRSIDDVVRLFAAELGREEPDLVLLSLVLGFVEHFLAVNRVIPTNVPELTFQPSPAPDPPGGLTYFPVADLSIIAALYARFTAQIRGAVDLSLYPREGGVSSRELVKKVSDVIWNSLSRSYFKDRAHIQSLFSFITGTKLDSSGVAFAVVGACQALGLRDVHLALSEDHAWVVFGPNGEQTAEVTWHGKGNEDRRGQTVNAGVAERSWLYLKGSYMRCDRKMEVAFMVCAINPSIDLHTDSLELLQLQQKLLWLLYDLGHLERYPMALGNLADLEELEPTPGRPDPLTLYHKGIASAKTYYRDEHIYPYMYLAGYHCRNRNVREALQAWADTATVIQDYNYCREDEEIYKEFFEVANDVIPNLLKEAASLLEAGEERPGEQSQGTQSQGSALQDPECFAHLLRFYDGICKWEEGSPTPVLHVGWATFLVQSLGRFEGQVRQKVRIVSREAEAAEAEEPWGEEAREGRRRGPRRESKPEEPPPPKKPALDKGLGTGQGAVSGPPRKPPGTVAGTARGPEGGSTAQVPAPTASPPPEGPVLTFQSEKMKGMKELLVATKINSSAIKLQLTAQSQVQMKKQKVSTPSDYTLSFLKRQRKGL
Assay: Confirmation of Inhibitors Targeting the Menin-MLL Interaction in MLL Related Leukemias: Confirmation in an HTRF (commercial TR-FRET) Assay using His-tagged menin and biotin-labeled MLL peptide
Settings: His-menin / biotin-MLL peptide binding; series mostly up to 126 µM
Procedure, shortened: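 HTRF: His6-menin (200 nM) and biotin-MLL-w.t. peptide (80 nM) preincubated 15 min, then compounds 1 hr at ambient, before Eu-cryptate anti-His (3.5 nM) and streptavidin-XL665 (10 nM) for 1 h; 50 mM Tris-HCl pH 7.5, 50 mM NaCl, 1 mM DTT, BSA.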
Potency is read from the fitted curve at half-maximal effect.

Structure (SMILES) | Potency
CCOc1cc(C(c2c(C)[nH][nH]c2=O)c2c(C)[nH][nH]c2=O)cc(Br)c1OC | inactive
Cc1ccc(-c2cc(C(=O)Nc3cc(C)ccc3O)no2)cc1 | inactive
O=C(O)c1cc(S(=O)(=O)O)cc(Nc2c3ccccc3nc3ccccc23)c1O | inactive
COc1ccccc1CNCC(=O)Nc1ccc(C#N)cc1 | inactive
NC(=O)c1ccc(NC(=O)c2cncn2-c2ccccc2)cc1 | inactive
CCOC(=O)N1CCN(CC(=O)N2c3ccccc3Sc3ccccc32)CC1 | inactive
COC(=O)[C@H](C)NC(=O)c1cc2c(cn1)[nH]c1ccccc12 | 50.1 µM (active)
CCOc1ccc(CCNC(=O)C(C)N2C(=O)CC(C)(C)Sc3ccccc32)cc1 (centres undefined) | inactive
Cc1ccccc1-c1n[nH]c(=S)n1C | inactive
Cc1ccc(C#CC(C)(O)C(C)(C)C)cn1 (centres undefined) | inactive
COc1cnc(-c2ccccn2)nc1N(C)c1ccccc1 | inactive
CN1CCN(CC(=O)Nc2ccc(S(=O)(=O)N(C)C)cc2)CC1 | inactive
CN1C[C@@H]2C[C@H]1CN2c1cc2c(cc1F)c(=O)c(C(=O)O)cn2C1CC1 | inactive
CCC(=O)NC(=S)Nc1ccc(NC(=S)NC(=O)c2ccc(C)cc2)cc1 | inactive
C/C(=N\Nc1ccc(Cl)c(C(=O)O)c1)c1ccc[nH]1 | inactive
O=C(c1cc2c(=O)n3ccccc3nc2s1)N1CCOCC1 | inactive
CCOC(=O)c1cnc2ccc(OC)cc2c1Nc1ccc(N2CCN(C)CC2)cc1 | inactive

Structure (SMILES) | Potency
O=C(O)CSc1cc(NS(=O)(=O)c2ccc(Br)cc2)c2ccccc2c1O | 89.1 µM (active)
Cc1nn(-c2ccccc2)c2nc(N)c(C(N)=O)cc12 | inactive
NC(=NCCCCCCN=C(N)/N=C(\N)Nc1ccc(Cl)cc1)/N=C(\N)Nc1ccc(Cl)cc1 | 282 µM (active)
CC(NC(=O)c1cnc2ccccc2n1)c1ccccc1 (centres undefined) | inactive
C[C@@H]1CN(C(=O)c2nc3ccc(Cl)cn3c2CNCC[C@@H]2C[C@@H]3C=C[C@H]2C3)C[C@H](C)O1 | inactive
CCCN1CCN(CC(O)COC(c2ccc(OC)cc2)c2ccc(OC)cc2)CC1 (centres undefined) | inactive
CCN1CCN(CC(=O)Nc2ccc(C(C)=O)cc2)CC1 | inactive
Cc1ccc(C)n1-c1ccc(N(C)C)cc1 | inactive
CCOC(=O)CCC(=O)NCc1ccc2c(c1)cc(C)n2C | inactive
CCC(=O)NC(=S)Nc1ccc(-c2nc3ccc(C)cc3s2)cc1 | inactive
Cc1ccccc1-c1cncnc1NC1CCNCC1 | inactive
CN1[C@H](CC(=O)c2ccccc2)CCC[C@H]1C[C@@H](O)c1ccccc1 | inactive
N#CC1=C(N)OC2=C(C(=O)CC(c3ccco3)C2)C1c1ccc(OCc2c(F)cccc2Cl)cc1 (centres undefined) | inactive
Cc1cc(C)c2c(=O)cc(C(=O)NCc3ccccc3)oc2c1 | inactive
NC(=O)c1cc2ccccc2o/c1=N/NC(=O)c1cccc(F)c1 | inactive
COc1ccc(N(CC(=O)NC2CC3CCC2C3)S(=O)(=O)c2ccc(C)cc2)cc1OC (centres undefined) | inactive
COc1ccc(-c2csc(NC(=S)NC(=O)/C=C/c3ccc(C(C)C)cc3)n2)cc1OC | inactive
